A selection: hits, their analogues and other compounds. The true share with any hit is near 2.3%.
M1 PAM parental: nonselective calcium activators in parental CHO-K1 cells, primary screen, counter-screen for M1 PAM project, cell-based, Fluo-8 calcium fluorescence, full deck, 1536-well; ATP EC20; 0% at ATP EC20, 100% at ATP max; activation, % at 3 µM; 0.02% of 360,000 active; AID 602247, 2012;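 active = activation above the run cutoff, the mean activation of all test compounds plus 3 SD, cut at about 40% in these data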;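 note: peak over basal fluorescence ratio in a 140 s read after ATP addition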
CHO-K1 Ca antag: counter-screen for M1 antagonists: effect in parental CHO-K1 cells; ATP-induced calcium, Fluo-8 fluorescence; inhibition, % at 3 µM; 0.6% of 360,000 active; AID 602250;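 active = inhibition above a per-plate cutoff, the plate's mean sample inhibition plus 3 SD, cut at about 24% in these data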;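 note: 0% = DMSO plus EC80 ATP and 100% = DMSO alone without ATP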
M1 ag parental: counter-screen for M1 agonists: effect in parental CHO-K1 cells. Fluo-8 calcium fluorescence; scaled to maximal ATP response, vehicle zero. activation, % at 3 µM. 0.48% of 360,000 active; in the data active = activation above about 15%;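 note: untransfected CHO-K1 host cells lacking M1 receptor as counterscreen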
CHRM1 agonist: human M1 muscarinic receptor agonists, primary screen, Fluo-8 calcium fluorescence, CHO-K1 cells, HTS | AID 588814, 2011 | CHO-K1 hM1, agonist mode; 0% DMSO, 100% acetylcholine EC100 | activation, % at 3 µM | Muscarinic acetylcholine receptor M1 (Homo sapiens), P11229 | 0.33% of 360,000 active;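 active = activation above the run's mean compound activation plus 3 SD, cut at about 16% in these data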;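 note: peak over basal fluorescence ratio within a 140 s kinetic read after compound addition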
Target sequence (P11229 whole entry, looked up): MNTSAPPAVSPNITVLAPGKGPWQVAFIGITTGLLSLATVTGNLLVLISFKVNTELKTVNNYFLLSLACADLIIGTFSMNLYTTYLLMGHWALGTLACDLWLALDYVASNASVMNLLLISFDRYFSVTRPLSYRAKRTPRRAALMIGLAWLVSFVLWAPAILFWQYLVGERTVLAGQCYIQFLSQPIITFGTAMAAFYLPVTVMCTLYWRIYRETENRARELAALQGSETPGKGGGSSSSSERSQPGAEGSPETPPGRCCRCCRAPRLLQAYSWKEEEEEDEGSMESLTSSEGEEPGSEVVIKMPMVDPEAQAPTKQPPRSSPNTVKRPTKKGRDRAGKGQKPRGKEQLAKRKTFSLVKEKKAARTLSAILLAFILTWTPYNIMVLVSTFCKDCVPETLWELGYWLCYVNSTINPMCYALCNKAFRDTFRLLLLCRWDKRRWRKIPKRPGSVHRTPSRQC
M1 PAM: human M1 muscarinic receptor positive allosteric modulators, primary screen, CHO-K1 cells, Fluo-8 calcium fluorescence, 1536-well. AID 588819, 2011. activation, % at 3 µM. 0.088% of 360,000 active. CHO-K1 hM1, ACh EC20; 0% = ACh EC20, 100% = maximal ACh; in the data active = activation above about 19%, passing the limit was not always enough
CHRM1 antagonist: human M1 muscarinic receptor antagonists, primary screen, CHO-K1 cells, Fluo-8 calcium fluorescence, 1536-well | Muscarinic acetylcholine receptor M1 (Homo sapiens), P11229 | CHO-K1 hM1, ACh EC80 antagonist | inhibition, % at 3 µM | 1.3% of 360,000 active | AID 588852, 2011;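 active = percent inhibition above its own plate's cutoff, namely the mean of that plate's compound wells plus 3 SD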;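 note: peak over basal fluorescence ratio during 140 s after agonist addition; 0% = ACh EC80 plus DMSO and 100% = DMSO alone without agonist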
* marks the source's active call; other numbers are inactive results; · = no result shown.

SMILES	M1 PAM parental	CHO-K1 Ca antag	M1 ag parental	CHRM1 agonist	M1 PAM	CHRM1 antagonist
Cc1ccc(NS(=O)(=O)c2ccc(C(=O)NCC(c3ccco3)N3CCCCC3)cc2)cc1 (stereo not drawn)	13	5	18*	8	-19	11
CC(=O)c1cccc(-c2ccnc3c2CC(C(=O)Nc2ccc(C(C)C)cc2)O3)c1 (stereo not drawn)	-16	11	1	3	8	-9
CN(C)c1ccc(NS(=O)(=O)c2cc(Cl)ccc2Cl)cc1	8	0	1	-11	-21	18
CN(C)CCNc1ncnc2oc(-c3ccccc3)c(-c3ccccc3)c12	9	8	16*	-7	-7	10
COc1ccc(-c2cc(C(=O)NCc3cccc(C(F)(F)F)c3)[nH]n2)c(C)c1	-3	11	1	-4	3	-14
COc1ccc(Nc2nnc(-c3ccc(O)cc3)c3ccccc23)cc1	5	-5	-1	-6	-24	59*
CCN(C[C@H]1N[C@@](Cc2ccccc2)(C(=O)OC)[C@H]2C(=O)N(C)C(=O)[C@@H]12)S(=O)(=O)c1ccc(C(F)(F)F)cc1	-11	22	6	0	-19	41*
CCc1ccc(CN2CCC(n3nccc3NC(=O)c3ccccc3Cl)CC2)cc1	4	0	9	28*	6	-16
CN(C)c1ccc(CC(=O)N2CCCCC2c2cc(C(=O)Nc3cccc4c3CCCC4)no2)cc1 (stereo not drawn)	-18	22	0	1	2	-1
O=C(c1cn(-c2ccccc2)nc1-c1ccc(F)cc1)N1CCCCC1	15	-3	17*	-6	4	-5
CSc1nsc(SC)c1C(=O)OCC(F)(F)F	22	-18	0	-1	24*	-52
Cc1c(N=C/C=C/c2ccccc2)c(=O)n(-c2ccccc2)n1C	18	-26	1	-14	-31	100*
CCC(C)NS(=O)(=O)c1ccc(S(=O)(=O)N2CCCC3(CCCCC3)C2)cc1 (stereo not drawn)	0	11	3	-5	-22	36*
CC(C)=CCN1CCN(C/C(Cl)=C/c2ccccc2)CC1CCO (stereo not drawn)	17	-10	3	-6	-15	0
C=CCn1c(-c2csc3c2CCC(C)C3)n[nH]c1=S (stereo not drawn)	-7	7	0	-13	-13	0
O=C(Nc1cccc(Cl)c1)ON=C1c2ccccc2-c2ccccc21	-15	21	2	-9	-16	29*
c1ccc(COc2cccc(-c3cc4nc(NCCCn5ccnc5)ccn4n3)c2)cc1	0	-4	2	-2	0	-9
Cc1ccc2c(c1)/C(=N/OS(=O)(=O)c1ccccc1)CCS2	19	-10	0	-3	6	0
CC(C)N1CC2(CC(c3ccccc3C(F)(F)F)=NO2)CN1C(=O)c1ccco1 (stereo not drawn)	2	-4	2	-3	-3	-6
C[C@@H]1O[C@H](C2CCCC2)Cc2[nH]c(=S)[nH]c(=O)c21	17	-20	1	·	·	·
O=C(NCc1ccc(F)cc1)c1cc(C2CCCN(S(=O)(=O)c3ccccc3)C2)on1 (stereo not drawn)	14	-9	4	2	-6	-3
CC[C@@H](C(=O)[C@@H](C)[C@@H](O)[C@H](C)CCc1ccc(C)c(O)c1C(=O)O)[C@H]1O[C@](CC)([C@H]2CC[C@](O)(CC)[C@H](C)O2)C[C@@H]1C	-1	10	26*	61*	-19	-6
CCOC(=O)N1CCC(N2CCCC(C(=O)c3cc(C)c(OC)c(C)c3)C2)CC1 (stereo not drawn)	6	-5	0	-11	-27	78*
O=[N+]([O-])c1ccccc1NCCOc1ccccc1	-4	-1	0	-6	2	-4
COc1ccccc1CN1C[C@@H]2C[C@@H](c3[nH]c4c(C)cccc4c3C)N3CCC[C@@]23C1=O	31	-24	15*	1	10	-10
SMILES	M1 PAM parental	CHO-K1 Ca antag	M1 ag parental	CHRM1 agonist	M1 PAM	CHRM1 antagonist
CCCc1nc2cc(C)c(Br)c(C)n2c1Cc1ccc(OC)cc1C	7	-8	0	·	·	·
Cc1ccc(S(=O)(=O)CCC(=O)NCCN2C(=O)S/C(=C/c3ccc(F)cc3)C2=O)cc1	-12	26*	6	-3	-4	3
COc1cccc(-c2ccc(NC(=O)C3CCCN(Cc4cnn(C)c4C)C3)cc2)c1 (stereo not drawn)	16	-24	2	-14	1	-15
NC(=O)c1ccsc1NC(=O)COC(=O)CSc1ccc(Cl)cc1	-15	24*	9	-1	-19	25
O=C(O)CC(SCC(=O)Nc1ccc(Cl)c(S(=O)(=O)N2CCOCC2)c1)C(=O)O (stereo not drawn)	4	-11	0	-5	-4	-2
CCOC(=O)N1CCC(N2CCN(c3cc(C)ccc3C)CC2)CC1	3	-10	2	4	-12	51*
C[C@@H]1CN([C@H](C)CO)C(=O)CCCn2nncc2CO[C@H]1CN(C)S(=O)(=O)c1ccccc1F	9	-8	0	-8	-1	5
Nc1ncnc2c1ncn2C1OCC(O)C1O (stereo not drawn)	2	-2	1	0	3	2
COc1ccc(Cn2ccnc2)cc1Br	14	-11	2	-3	-1	-5
CCCCNC(=O)C[C@@H]1C[C@@]2(C(=O)OCC)CCC=C2N(Cc2ccc(Cl)cc2Cl)C1=O	-5	-19	0	·	·	·
COc1ccc(C(=O)CSc2nnc(CN3CCCCC3)n2-c2ccc(F)cc2)cc1	27	-7	20*	17*	5	-3
Cc1cccc(C)c1Nc1cn[nH]c1	0	9	0	-5	0	-6
CCCCc1ccc(NC(=O)CSc2nc(=O)n(CCN(C)C)c3c2CCC3)cc1	8	-16	0	-7	0	-4
CCC1CCCCN1C(=O)COC(=O)c1cncc(Br)c1 (stereo not drawn)	-4	-8	0	-2	5	-2
CCN(CC)C1CCN(C(=O)c2ccc(OC3CCN(C(=O)CCOC)CC3)cc2)C1 (stereo not drawn)	23	-12	0	-9	7	-14
COc1ccc(CNC(=O)C2CCCN2CCc2ccccc2)cc1OC (stereo not drawn)	11	-20	17*	-11	11	-9
CS(=O)(=O)NCCNc1ccc(Cl)cc1[N+](=O)[O-]	11	-1	6	-5	-20	23*

Screening results (PubChem BioAssay)
